This is an account of results in PubChem BioAssay AID504339 (National Center for Advancing Translational Sciences (NCATS), 2011).

Out of some 390,000 compounds screened, about 17,000 (4.4%) were called active. About 8% were inconclusive and are not listed. Shown is part of a subset that was picked to be rich in actives. Entries that show only a call come without a potency. Unmarked numbers belong to inactive results. The call rests on the fitted dose curve; in most records, active means well fitted inhibition curve with a large enough effect; inconclusive means small, poorly fitted or top-dose-only effect; inactive means no such curve, though single readings can be large or run the other way.
Potency means the concentration at half of the fitted maximal effect.

This test deals with Lysine-specific demethylase 4A (Homo sapiens) (UniProt O75164). Nature of the test: qHTS Assay for Inhibitors of JMJD2A-Tudor Domain. Further: nearly all actives have a fitted effect of over 50% in size. The conditions noted are these: AlphaScreen JMJD2A-Tudor / H3K4me3 peptide binding; series mostly up to 114 µM. For orientation: Quantitative high-throughput screening tests each substance at several concentrations.
Sequence of Lysine-specific demethylase 4A (Homo sapiens) (O75164 whole entry, looked up, the tested form may be a part): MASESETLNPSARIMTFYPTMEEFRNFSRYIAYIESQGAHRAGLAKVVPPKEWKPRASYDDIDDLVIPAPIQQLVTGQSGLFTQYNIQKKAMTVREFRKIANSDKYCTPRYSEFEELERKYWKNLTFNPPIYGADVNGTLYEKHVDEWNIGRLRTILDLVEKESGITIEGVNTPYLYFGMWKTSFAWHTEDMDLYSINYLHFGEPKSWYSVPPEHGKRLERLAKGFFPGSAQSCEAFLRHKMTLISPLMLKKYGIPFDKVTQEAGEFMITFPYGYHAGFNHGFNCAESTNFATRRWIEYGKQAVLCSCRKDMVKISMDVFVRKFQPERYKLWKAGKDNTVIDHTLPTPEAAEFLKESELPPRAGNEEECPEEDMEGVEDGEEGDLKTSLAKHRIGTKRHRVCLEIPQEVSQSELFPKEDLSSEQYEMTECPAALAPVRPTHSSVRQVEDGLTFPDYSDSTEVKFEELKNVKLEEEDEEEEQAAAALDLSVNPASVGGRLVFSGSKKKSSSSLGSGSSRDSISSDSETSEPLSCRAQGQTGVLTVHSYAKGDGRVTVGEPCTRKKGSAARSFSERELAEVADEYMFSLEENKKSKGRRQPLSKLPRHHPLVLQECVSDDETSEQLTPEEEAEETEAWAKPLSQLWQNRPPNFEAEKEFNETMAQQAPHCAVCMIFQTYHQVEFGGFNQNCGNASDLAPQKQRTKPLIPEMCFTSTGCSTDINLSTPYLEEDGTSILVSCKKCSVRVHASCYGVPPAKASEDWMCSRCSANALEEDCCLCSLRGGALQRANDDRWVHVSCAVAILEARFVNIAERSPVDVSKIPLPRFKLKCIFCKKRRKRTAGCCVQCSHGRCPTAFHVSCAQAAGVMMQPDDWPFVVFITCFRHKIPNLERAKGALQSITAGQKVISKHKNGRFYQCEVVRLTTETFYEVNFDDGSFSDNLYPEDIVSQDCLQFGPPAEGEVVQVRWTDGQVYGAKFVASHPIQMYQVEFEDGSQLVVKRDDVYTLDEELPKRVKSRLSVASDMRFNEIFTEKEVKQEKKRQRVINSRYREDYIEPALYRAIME
With `COc1ccc(Cl)cc1NC(=O)CCC(=O)c1ccc(C)cc1`, the Potency entry was “inactive”.
In the case of `CCC(=O)N1CCc2cc(S(=O)(=O)NC(C(=O)Nc3ccc(C(C)=O)cc3)C(C)C)ccc21` (configuration not stated), the Potency entry was “inactive”.
In the case of `COCCCNC(=O)c1ccc(CNS(=O)(=O)c2ccc(NC(C)=O)cc2)cc1`, the Potency is 50.1 µM (active).
Regarding `Cc1ccccc1OCc1nc2c3cnn(-c4ccccc4F)c3ncn2n1`, the Potency result was “inactive”.
Turning to `Cc1cc(C(=O)COC(=O)C2CC2)c(C)n1-c1ccc(F)cc1`, the Potency entry is “inactive”.
In the case of `CC(C)Cn1c(=O)c2ccccc2n2c(CCC(=O)N3CCN(c4cccc(Cl)c4)CC3)nnc12`, the Potency result was “inactive”.
On the same count and under the same terms, for `CCn1c(=S)[nH]c2cc(S(=O)(=O)N3CCOCC3)ccc21` the value was 17.8 µM (active).
In the case of `Cc1cccc(NC(=O)C2CCN(S(=O)(=O)c3c(C)noc3/C=C/c3ccco3)CC2)c1`, the Potency result is “inactive”.
For `C=CCOc1c(CNn2cn[nH]c2=S)cccc1OC`, the Potency was 3.55 µM (active).
Same read-out and setting: for `CCOc1cccc(NC(=O)c2ccc(F)c(S(=O)(=O)N(CC)c3cccc(C)c3)c2)c1` the value was “inactive”; for `CC(=O)N1c2ccc(S(=O)(=O)NCCC(=O)N(C)C3CCCCC3)cc2CC1C` (configuration not stated), 14.1 µM (active); for `COc1ccc(-c2nc(CN3CCC(C(=O)NCCN(CC(C)C)CC(C)C)CC3)c(C)o2)cc1OC`, “inactive”.
For `Cc1ccc(NC(=S)Nc2ncccc2C)c(C)c1`, the Potency was 56.2 µM (active).
With `Cc1cc2c(s1)c1cnn(Cc3cc(F)c(Cl)cc3Cl)c(=O)c1n2C`, the Potency entry is “inactive”.
For `Cc1ccc(-c2cn3c(n2)sc2cc(C(=O)NCc4cccs4)ccc23)c(C)c1`, the Potency result was “inactive”.
On the same count and under the same terms, the value for `Cc1ccc(NC(=O)NNC(=O)c2sccc2-n2cccc2)cc1` was “inactive”; that for `O=C(CC1Sc2ccccc2NC1=O)NNc1ccc(Cl)c(Cl)c1` (configuration not stated) was “inactive”; that for `CCCc1cc(-c2n[nH]c(=S)n2CC)c2ccccc2n1` was 79.4 µM (active).
Same read-out and setting: the value for `CCc1ccc(CNC(=O)c2cc3c(=O)n(CC)c4ccccc4c3s2)cc1` was “inactive”; that for `COC(=O)CCNc1ccc2c(c1)OCCO2` was “inactive”; that for `O=c1cc2nc(-c3ccccc3)nc(SCCOc3ccc(Cl)cc3)n2[nH]1` was 56.2 µM (active).
On the same count and under the same terms, the value for `COc1cc(Cl)c(C)cc1Nc1nnc(-n2nc(C)cc2C)c2ccccc12` was “inactive”.
On to `CCCCCn1c(=O)[nH]c2cc(C(=O)Nc3cc(C)cc(C)c3)ccc2c1=O`, for which the Potency entry is “inactive”.
As to `Cc1cc(C)n2ncc(C(=O)Nc3cccc(C#N)c3)c2n1`, the activity change, negative = inhibition is -24.1% [at 28.6 µM].
Regarding `CC1CCN(S(=O)(=O)c2ccc3c(c2)N(CC(=O)NCc2ccccc2Cl)C(=O)CO3)CC1`, the Potency entry is “inactive”.
Consider `Cc1cccc(C(=O)N2CCN(S(=O)(=O)N3CCCCC3)CC2)c1`, for which the Potency entry is “inactive”.
Regarding `CCC(=O)N1CCc2cc(Br)cc(S(=O)(=O)CCC(=O)N3CCN(c4ccc(F)cc4)CC3)c21`, the Potency result was “inactive”.
With `COc1ccc(-c2nnc(SCC(=O)c3ccco3)n2-c2ccccc2)cc1`, the Potency is 56.2 µM (active).
For the molecule `COc1cc(CN(CC2CCCO2)C(=O)c2ccccc2F)cc(OC)c1OC` (configuration not stated), the Potency result is “inactive”.
As for `COc1ccc(C2=Nn3c(nnc3-c3ccccc3O)SC2)cc1`, the Potency entry was “inactive”.
The same measure, in the same setting: the value for `CCCSc1nc2sc3c(c2c(=O)n1-c1cccc(Br)c1)CC(C)(C)OC3` was “inactive”; that for `C=CCn1c(SCC(=O)NC23CC4CC(CC(C4)C2)C3)nc(O)cc1=O` was “inactive”; that for `COC(=O)c1ccccc1NC(=O)c1cnn(-c2ccc(F)cc2)c1-n1cccc1` was “inactive”.
In the case of `CC1CCCN(c2nc3c(S(=O)(=O)c4ccc(C(C)C)cc4)nnn3c3ccsc23)C1` (configuration not stated), the Potency result was “inactive”.
Take `CCOc1ccccc1NC(=O)CSc1ncc(S(=O)(=O)c2ccc(C(C)(C)C)cc2)c(=O)[nH]1`: the Potency entry was “inactive”.
Same read-out and setting: for `Clc1ccc(-n2nnnc2CN2CCCCC2)cc1Cl` the value was “inactive”.
For the molecule `CCc1ccccc1NS(=O)(=O)c1ccc2nc(-c3ccccc3)[nH]c2c1`, the Potency entry was “inactive”.
For `Cc1ccccc1CSc1nc(-c2ccccc2)nc2c1Cc1c(CO)cnc(C)c1O2`, the Potency result was “inactive”.
Consider `CCn1cc(C(=O)N2CCN(c3cc(C)ccc3C)CC2)c(=O)c2cc(S(=O)(=O)N(C)C3CCCCC3)ccc21`, for which the Potency entry is “inactive”.
Regarding `CCCS(=O)(=O)c1ncc(Cl)c(C(=O)Nc2scc(-c3ccccc3)c2C(=O)OCC)n1`, the Potency result was “inactive”.
With `Cc1cc(C)cc(N(CC(=O)NC2CCCC2)C(=O)CCC(=O)Nc2nccs2)c1`, the Potency entry was “inactive”.
Turning to `CCCCN(CC)CCCNC(=O)c1nn(C)c2c1CS(=O)(=O)c1ccccc1-2`, the Potency entry is “inactive”.
For the molecule `COc1ccc(-c2cc(=O)oc3cc(OC(C)C(=O)Nc4ccc(CN5CCOCC5)cc4)ccc23)cc1` (configuration not stated), the Potency entry was “inactive”.
On to `O=C(NC1CC(=O)N(c2ccc(F)cc2)C1)c1ccc(S(=O)(=O)N2CCCC2)cc1` (configuration not stated), for which the Potency result was “inactive”.
Turning to `Cc1ccc(NC(=O)C(Cc2ccccc2)NS(=O)(=O)c2ccc3c(c2)oc(=O)n3C)cc1C` (configuration not stated), the Potency entry is “inactive”.
`CCOC(=O)c1nc(-c2ccc3c(c2)OCO3)[nH]c1C`: the Potency entry was “inactive”.
`CS(=O)(=O)c1ccc2c(c1)SC1=NC(=O)/C(=C/c3ccco3)C(=N)N12`: the Potency entry was “inactive”.
Turning to `COc1cc(NC(=O)Cn2nc(-c3ccc(C)c(C)c3)ccc2=O)cc(OC)c1`, the Potency entry was “inactive”.
As to `CC(=NNC(=S)N1CCCCCC1)c1ccccn1`, the Potency is 11.2 µM (active).
Consider `Cc1cccc(OCC(=O)NCC(=O)N/N=C/c2ccc(N(C)C)cc2)c1`, for which the Potency entry is “inactive”.
On the same count and under the same terms, for `COc1ccc(-c2cc(C(=O)N3CCN(Cc4ccc5c(c4)OCO5)CC3)on2)cc1OC` the value was 20 µM (active); for `COc1cc(C=NNC(=O)c2cccnc2)ccc1OC(=O)c1ccccc1F`, “inactive”; for `COc1ccc(C2C(C(C)=O)=C(O)C(=O)N2CCc2c[nH]c3ccccc23)cc1` (configuration not stated), “inactive”.
In the case of `COc1cc2nc(SCc3ccc(F)cc3)n3nc(CCn4c(C)nc5ccccc54)nc3c2cc1OC`, the Potency result was “inactive”.
As for `COc1ccc(-c2nc3c(c(SCC(=O)Nc4ccc(C(=O)O)cc4)n2)Cc2ccccc2O3)cc1`, the Potency was 35.5 µM (active).
For the molecule `COC(=O)c1cc(NC(=O)c2cnc(SC)nc2-c2ccccc2)cc(C(=O)OC)c1`, the Potency entry was “inactive”.
Turning to `CCOc1ccc2nc(N3CCC(C(=O)Nc4cc(C)ccc4C)CC3)sc2c1`, the Potency result was “inactive”.
Consider `O=C(OCN1C(=O)c2ccccc2C1=O)/C(=C\c1ccco1)NC(=O)c1ccccc1`, for which the Potency result was “inactive”.
For the molecule `Fc1ccc(C(Nc2ccc(Cl)c(C(F)(F)F)c2)c2nnc(-c3ccccc3)o2)cc1` (configuration not stated), the Potency entry is “inactive”.
Consider `CCOc1ccc(CN2CCN(CCCc3ccccc3)C(CCO)C2)cc1` (configuration not stated), for which the Potency result was “inactive”.
Take `CCOc1cc(-c2nnc(SCC(=O)NC3CCCCC3)nc2-c2ccc(OC)c(OCC)c2)ccc1OC`: the Potency entry is “inactive”.
As for `O=C(NCCCO)C(=O)Nc1c2c(nn1-c1ccc(F)cc1)CSC2`, the Potency result was “inactive”.
With `CSc1ccc(C2C(C(=O)Nc3ccccc3)=C(C)Nc3nc4ccccc4n32)cc1` (configuration not stated), the Potency entry is “inactive”.
On to `Cc1c(NC(=O)Nc2ccc(F)c(Cl)c2)c(=O)n(-c2ccccc2)n1C`, for which the Potency entry was “inactive”.
The same measure, in the same setting: the value for `Cc1csc(Nc2ccc(Cl)cc2)[n+]1-c1ccc(Cl)cc1` was 14.1 µM (active); that for `O=C(NC(c1ccco1)c1cc(Cl)c2cccnc2c1O)c1ccccc1` (configuration not stated) was “inactive”.
Consider `C#CCOCCOCCOCCNc1nc(N2CCN(C(=O)CCCCCCCCCCNC(=O)Cn3cc(CCCCCN)nn3)CC2)nc(N2CCN(C(=O)CCCCCCCCCCNC(=O)[C@H](CO)n3cc(CCCSC)nn3)CC2)n1`, for which the Potency was 79.4 µM (active).
In the case of `CCOC(=O)c1cc(OC(=O)c2ccccc2Cl)n(-c2ccccc2)n1`, the Potency entry was “inactive”.
The same measure, in the same setting: for `CN(C)c1ccc(C(=S)N2CCN(C(=S)Nc3ccc(Cl)cc3)CC2)cc1` the value was 28.2 µM (active); for `CCOCCCNC(=O)c1c(NC(=O)c2nc(SC)ncc2Cl)sc2c1CCCC2`, “inactive”; for `Cc1ccc(/C=C/C(=O)Nc2ccc([N+](=O)[O-])c(NC(=O)/C=C/c3ccc(C)o3)c2)o1`, 79.4 µM (active).
As to `Oc1c(CN2CCCC2)cc(COCc2ccccc2)c2cccnc12`, the Potency is 25.1 µM (active).
As to `CC(O)c1ccc(OCCN(C)c2ccccn2)cc1` (configuration not stated), the Potency result is “inactive”.
As for `CCc1c(C)sc(NC(=O)C2c3ccccc3Oc3ccccc32)c1C(=O)OC(C)C`, the Potency result was “inactive”.
On to `Cc1cn(C)c(CC(=O)NCc2ccc(Cl)cc2)c1C(=O)O`, for which the Potency result is “inactive”.
Same read-out and setting: for `CN(Cc1cccc2ncccc12)C(=O)CC1C(=O)NCCN1Cc1ccc(F)cc1` (configuration not stated) the value was “inactive”.
As for `CCOc1cc(/C=N/NC(=O)c2cccc(S(=O)(=O)N3CCOCC3)c2)ccc1OCC(=O)N(C)C`, the Potency entry was “inactive”.
In the case of `CC1=C(C(=O)OCc2ccc(C)cc2)C(c2c(Cl)cccc2Cl)CC(=O)N1` (configuration not stated), the Potency entry was “inactive”.
The same measure, in the same setting: for `COc1ccc(Cl)cc1NC(=O)CN(C)CC(=O)Nc1ccc2c(c1)OCO2` the value was “inactive”; for `Brc1ccccc1/C=N/Nc1nc2ccccc2o1`, “inactive”.
With `CCc1nc2ccc(C(=O)N3CCN(c4cc(Cl)ccc4C)CC3)cc2nc1CC`, the Potency result was “inactive”.
As to `O=C(c1ccc(F)cc1)N1CCCC(C(=O)N2CCCCC2)C1` (configuration not stated), the Potency entry is “inactive”.
For `CCOc1ccc(S(=O)(=O)N(CC(=O)NCCSCc2ccc(C)cc2)c2ccccc2)cc1`, the Potency result is “inactive”.
The same measure, in the same setting: the value for `Cc1[nH]c2ccc(S(N)(=O)=O)cc2c1C` was “inactive”; that for `CC(C)C1N=C2c3ccccc3N=C(SCC(=O)c3ccc(O)c(O)c3)N2C1=O` (configuration not stated) was 3.16 µM (active); that for `COc1ccc2c(c1)c(=O)c(S(=O)(=O)c1ccc(F)cc1)cn2CC(=O)Nc1ccc(C)cc1C` was “inactive”.
Consider `Cc1cccc(NC(=O)Cn2cc(S(=O)(=O)Cc3ccccc3Cl)c3ccccc32)c1`, for which the Potency entry was “inactive”.
On to `C=CCNCCCCOc1ccccc1`, for which the Potency entry was “inactive”.
Turning to `COc1ccc(Cl)cc1NC(=O)CCS(=O)(=O)c1cc2c(cc1C)NC(=O)CO2`, the Potency result was “inactive”.
As to `Cc1ccc2c(c1)C1CN(C)CCC1N2C(=S)Nc1ccc(OC(F)F)cc1` (configuration not stated), the Potency entry was “inactive”.
Same read-out and setting: the value for `COc1ccc(N2CCN(C(CNS(=O)(=O)c3ccc(C)cc3)c3ccccc3)CC2)cc1` (configuration not stated) was 20 µM (active); that for `O=C(NCc1ccccc1)c1ccc2c(c1)nc1n2CCCCC1` was “inactive”; that for `COc1ccccc1N1CCN(C(CNC(=O)C(=O)NCc2ccc(C)cc2)c2cccnc2)CC1` (configuration not stated) was “inactive”.
Take `CCOC(=O)c1c(SCC(=O)Nc2cccc(C)c2C)nc(=O)[nH]c1C`: the Potency result was “inactive”.
Consider `Cn1cc(S(=O)(=O)N2CCCCCC2)cc1C(=O)N1CCN(c2ccc(F)cc2)CC1`, for which the Potency entry was “inactive”.
Regarding `N#CN1CCC(NC(=O)c2ccc(F)cc2)CC1`, the Potency entry is “inactive”.
On the same count and under the same terms, for `C=CCn1c(=S)[nH]c2scc(-c3ccco3)c2c1=O` the value was 28.2 µM (active).
